Assay outcomes as filed in PubChem BioAssay.
An excerpt weighted towards active compounds, which were near 19% of everything screened.
IL1B secr inh = blocks inflammasome-driven IL-1 beta release. THP-1 LPS/ATP IL-1B secretion, AlphaLISA, 16 h; active compounds read low. activity change, % at 57.5 µM. 360,000 compounds, 4.7% hits; in the data active = activity change below about -50%; inconclusive = mostly about -30% to -49%
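Secreted IL-1B measured by AlphaLISA bead assay after 16 h compound exposure of THP-1 cells; compounds (final up to 57.5 uM) added 1 h before LPS (250 ng/mL) and ATP (1.25 mM) stimulation; lower signal means less secretion.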
DT40 TDP1 CPT = growth inhibition of DT40 Tdp1-/-;hTDP1 cells with camptothecin (screen for TDP1 inhibitors) | AID 686979 | 420,000 compounds, 12% hits | Potency, µM (series often up to 46.2 µM), usual class: inhibitors | chicken DT40 Tdp1-/-;hTDP1 cells + 20 nM CPT, ATP luminescence, 48 h; note: nearly all actives have a fitted effect of over 55% in size
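Cell growth measured by CellTiter-Glo luminescence after a minimum 48 h, 37 C compound exposure with 20 nM CPT in Tdp1-knockout DT40 cells stably expressing hTDP1, seeded 400/well; qHTS titration format.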
HT1080 IDH1KD tx = kills HT-1080 cells with IDH1 knockdown; HT-1080 IDH1 knockdown viability, ATP luminescence, 48 h; Potency, µM (highest dose often 46.1 µM), actives largely listed as cytotoxic; 360,000 compounds, 2% hits
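IDH1KD HT-1080 cells, 750/well, RPMI + 5% FBS; compound pinned after 2 h settling; 48 h, 37 °C; CellTiter-Glo luminescence; % activity normalised to DMSO and no-cell wells; curves fitted, classed by r2 and efficacy.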
HT1080-NT tox = kills 2HG-producing HT-1080-NT fibrosarcoma cells. HT-1080-NT fibrosarcoma viability, CellTiter-Glo ATP luminescence, 48 h. Potency, µM (top dose mostly 46.1 µM), hits mostly cytotoxic. 360,000 compounds, 1.6% hits. AID 686970;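 note: NT is the 2HG producing partner of a matched IDH1 knockdown line; nearly all actives have a fitted effect of over 55% in size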
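Luminescent CellTiter-Glo readout after 48 hours of compound exposure at 37 degrees C defined viability of HT-1080-NT cells. Activity was normalized to DMSO wells and cell-free media wells; concentration-response curves were fitted and assigned curve classes.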
TDP1 cell noCPT = qHTS for Inhibitors of human tyrosyl-DNA phosphodiesterase 1 (TDP1): qHTS in cells in absence of CPT; DT40 Tdp1-/- hTDP1 cells, no CPT, ATP luminescence, 48 h; 420,000 compounds, 15% hits; Potency, µM (doses to about 46.2 µM), actives largely listed as inhibitors; note: nearly all actives have a fitted effect of over 55% in size
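Compound effects on proliferation are scored in DT40 Tdp1-/-;hTDP1 cells in the absence of CPT. ATP levels (CellTiter-Glo luminescence) are recorded after a ≥48 hr, 37 °C incubation.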
Hits are given with their value; - = inactive; ? = inconclusive; . = not tested or not shown; [ ] = another dose, or the depositor's remark. Unless noted, calls come from the whole dose curve; as a rule, active = well fitted curve in the direction sought with a large enough effect; inconclusive = small, poorly fitted or top-dose-only effect, or another doubt; inactive = no such curve, though single readings can be large; an effect the other way counts as inactive or inconclusive.

SMILES	IL1B secr inh	DT40 TDP1 CPT	HT1080 IDH1KD tx	HT1080-NT tox	TDP1 cell noCPT
O=S(=O)(Nc1ccc(N2CCCCC2)cc1)c1ccc(F)c(F)c1	-	?	-	-	15µM
COc1ccc(NC(=O)CC2C(=O)Nc3ccccc3N2CC(=O)N2CCCC2)cc1 (stereo not given)	-	-	-	-	-
CCN1CCCC1CNC(=O)c1cnn(-c2nccc(-c3cc4ccccc4o3)n2)c1C (stereo not given)	.	-[9.04 µM]	.	.	?
CNc1cncc(-c2ccc(OC)cc2)n1	-	-	-	-	-
CCCCNC(=NCc1cccc(C(F)(F)F)c1)Nc1ccccc1	-83	13µM	23µM	?	10µM
COc1ccc(S(=O)(=O)c2cn(Cc3ccccc3)c3cc(F)c(F)cc3c2=O)cc1	.	14.6µM	.	.	?
COC(=O)C(c1ccccc1Cl)N1CCc2sccc2C1 (stereo not given)	.	?	.	.	-
O=C1N(Cc2cccc(Cl)c2)C[C@@H]2C[C@@H](c3cccn3-c3cccnc3)N3CCC[C@@]123	-56	?	-	-	21µM
COc1ccc(NC(=O)CCNS(=O)(=O)c2cccc3nsnc23)c(OC)c1	-	-	-	-	-
Cc1ccc(/C(O)=C/C(=O)C(=O)NC23CC4CC(CC(C4)C2)C3)cc1	-	?	-	-	13µM
COc1cc2c3nnc(-c4ccc(F)cc4)c-3cn(Cc3ccccc3)c2cc1OC	-95	3.3µM	?	-	5.2µM
CCC(=O)c1ccc(OCc2ccc(C(=O)c3ccccc3)cc2)cc1	-136	6.5µM	?	-	8.2µM
O=C(CSc1nnc(-c2ccccc2F)o1)N1CCNC1=O	?	-	-	-	-
O=C(COC(=O)c1ccccc1NC(=O)c1ccccc1)c1ccc([N+](=O)[O-])cc1	-	23µM	-	-	?
CCCN(CCC)C(=O)CSc1nc2n[nH]c(C)c2c(=N)n1-c1ccc(OC)cc1	-	13µM	-	-	10µM
CCOC(=O)N1CCN(C(=O)C2COc3ccccc3O2)CC1 (stereo not given)	-	-	-	-	-
Cc1cc2cc(CCNC(=O)c3cccc([N+](=O)[O-])c3)c(=O)[nH]c2cc1C	?	?	-	-	16µM
Cc1cccc(NC(=O)CN(C)C(=O)Cc2ccc(-c3ccccc3)cc2)c1C	-	?	-	-	-
COc1ccccc1CN(C)CC(=O)Nc1cccc(S(=O)(=O)N2CCCCC2)c1	-	16µM	-	-	23µM
O=C(CSCc1ccccc1)Nc1ccc2c(c1)OCO2	-	-	-	-	-
CC1CCc2nc(/C(C#N)=C/c3ccncc3)sc2C1 (stereo not given)	-	18.4µM	-	-	?
COCC1CCCCN1C(=O)C1CCN(c2nc(-c3ccccc3)nc3c2CCC3)CC1 (stereo not given)	-	18µM	-	-	15µM
CN(C)C(CNc1ccc(C(N)=O)cc1[N+](=O)[O-])c1ccccc1 (stereo not given)	-	-	-	-	-
COC(=O)[C@]12CCCCC=C1N(CCC1=CCCCC1)C(=O)[C@H](CC(=O)NCc1cccc3ccccc13)C2	-	?	16µM	?	?
Cc1csc2nc(CNS(=O)(=O)c3ccc(-c4ccccc4)cc3)cn12	-	?	-	?	18.4µM
SMILES	IL1B secr inh	DT40 TDP1 CPT	HT1080 IDH1KD tx	HT1080-NT tox	TDP1 cell noCPT
CCOC(=O)C1CCCN(C(=O)c2sc3nc(-c4ccc(F)cc4)cn3c2C)C1 (stereo not given)	-	?	-	-	25.9µM
CC(=O)N1c2ccc(S(=O)(=O)N3CCCCCC3)cc2CC1C(=O)NCc1ccccc1F (stereo not given)	.	-	.	.	-
NC1=NC(=O)/C(=C\c2ccc(-c3ccccc3[N+](=O)[O-])o2)S1	.	11.2µM	?	20µM	?
COc1ccc(Br)c(Cn2c(C)c(C(=O)NCCC#N)sc2=O)c1	-	-	-	-	-
Cc1ccc(OCCCn2ccnc2)cc1C	-	?	-	-	18.4µM
COc1cc(/C=C/C(=O)OCC(=O)N(C)CC(=O)Nc2ccc(F)cc2)ccc1OC(F)F	-	-	-	-[9.24 µM]	-
O=C(NCCc1ccc(Cl)cc1)C1CCN(c2ncccn2)CC1	-	-	-	-	-
Cc1ccc(S(=O)(=O)n2nc(OC(=O)c3c(-c4ccccc4Cl)noc3C)cc2N)cc1	-	18.4µM	?	-	14.6µM
CCC(C(=O)Nc1cc(C(F)(F)F)ccc1Cl)n1nc(C)c2sc3ccccc3c2c1=O (stereo not given)	.	23µM	.	.	16µM
CCOC(=O)[C@]12CCCC=C1N(Cc1cccc3ccccc13)C(=O)[C@H](CC(=O)NCCCCc1ccccc1)C2	-	?	-	-	?
CCc1cccc(C)c1NC(=O)CN(C)Cc1ccccc1F	-	15µM	-	-	16µM
O=C(Cc1ccc(S(=O)(=O)N2CCOCC2)s1)Nc1cc(C(F)(F)F)ccc1N1CCCC1	-	?	-	-	21µM
COc1cc(OC)c(C(=O)OCC(=O)N2CCOCC2)cc1OC	-	-	-	-	-
CCOC(=O)C(CC)(CC)C(=O)/C=C/c1ccc(OC)cc1	-	?	-	-	18.4µM
COc1cccc(N2CCN(C(=O)c3cc(-c4ccc(F)cc4)[nH]c3C)CC2)c1	?	15µM	?	-	21µM
CCc1nc2ccc(C(=O)NCCCn3ccnc3)cn2c1N(C)CCCc1ccccc1	?	18µM	?	?	?
CCOC(=O)C1CCN(c2c(NCc3ccc(C(=O)Nc4ccc(C)cc4)cc3)c(=O)c2=O)CC1	-	-	-	-	-
COc1ccccc1NC(=O)/C(C#N)=C/c1c(C)nn(-c2ccc(F)cc2)c1Cl	-	-	-	-	-
Cc1ccc(C)n1-c1nnc(N2CCC(C(=O)NCCCN3CC(C)CC(C)C3)CC2)s1 (stereo not given)	-	?	-	-	-
CCCSc1ncc(Cl)c(C(=O)Nc2nc3ccc(C)cc3s2)n1	.	-	.	.	-
O=c1c(-c2ccc(Cl)cc2)nc2cnc(N3CCNCC3)nc2n1Cc1cccs1	.	6.5µM	.	.	21µM
CCn1cc(C(=O)NCc2ccccc2OC)c(=O)c2cc(S(=O)(=O)N(C)C)ccc21	-	?	-	-	?
CCC(=O)Nc1cccc(-c2nnc(-c3ccccc3)o2)c1	?	21µM	-	-	21µM
CCCCn1c(=NC(=O)C(C)(C)Oc2ccc(Cl)cc2)c(C(=O)OCC)cc2c(=O)n3ccccc3nc21	.	-	.	.	-
CCN(CC)c1ccc(NC(=O)C(NS(=O)(=O)c2cccs2)C(C)C)c(C)c1 (stereo not given)	.	21µM	.	.	21µM
CC(=NN=C(C)c1ccc(O)cc1)c1ccc(O)cc1	-	?	-	-	16µM
CCCCn1c(=O)[nH]c(=O)c2c(C(=O)OCC)cc(-c3ccc(OC(F)F)cc3)nc21	-	?	-	-	?
CC1CN(C2CCCCC2)C(=O)NC1=O (stereo not given)	-	-	-	-	-
